Screening results: PubChem BioAssay, National Center for Advancing Translational Sciences (NCATS)
BRCA1 expr act: qHTS Assay to Identify Small Molecule Activators of BRCA1 Expression; Potency, µM (top dose mostly 46.1 µM), for inactives: at the highest dose activation, actives largely listed as activators; MCF7-BRCA1-FFLuc reporter, luminescence, 48 h; response scale: scaled: vehicle 0%, 10 µM genistein 100%; 1.1% of 380,000 active; note: potency is the fitted concentration of half-maximal effect; nearly all actives have a fitted effect of over 80% in size
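48 h compound treatment of MCF7-BRCA1-FFLuc cells (phenol-red free MEM, 37 °C), then 15 min with luciferase substrate and luminescence imaging.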
TSG101-PTAP inh: qHTS Assay for Iinhibitors of HIV-1 Budding by Blocking the Interaction of PTAP/TSG101 | Tumor susceptibility gene 101 protein (Homo sapiens), Q99816 | Fluorescence polarization, FITC-PTAP peptide / Tsg101 binding | Potency, µM (titrated, usually from 115 µM), for the others: at the highest dose activity change, negative = inhibition, usual class: inhibitors | 340,000 tested, under 10 active | AID 493005, 2010; active = well fitted inhibition curve with a large enough effect in the main read-out, with a control signal flat, not every such curve was filed as active; inconclusive = small, poorly fitted or top-dose-only effect, or effect the other way, or a change in a side signal; inactive = no such curve, though single readings can be large or run the other way; note: potency is the fitted concentration of half-maximal effect; % of control where 0% means no effect
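Fluorescence polarization binding of Tsg101 binding domain (10 uM final) to FITC-labeled PTAP peptide (50 nM final) in HEPES pH 7.5 buffer with NaCl, Tween 20, EDTA, TCEP. Compounds added before peptide; binding 20 min at RT.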
Apoferritin bind: qHTS Assay for Identification of Novel General Anesthetics; Ferritin light chain (Equus caballus), P02791; apoferritin/1-aminoanthracene competitive binding, fluorescence; Potency, µM (top dose mostly 77.5 µM), without a hit: at the highest dose activity change, negative = displacement, hits mostly inhibitors; 0.074% of 350,000 active; AID 485281, 2010; note: potency is the fitted concentration of half-maximal effect; % is set by controls: 0 for no effect and ±100 for the full control effect; nearly all actives have a fitted effect of over 20% in size
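In PBS, apoferritin at 10 uM is loaded with 1-AMA from a 50% saturated solution. After 10 min of compound exposure at ambient temperature, reduced 535 nm fluorescence indicates probe displacement.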
TSHR antagonist: Antagonists of the Thyroid Stimulating Hormone Receptor: HTS campaign | activity change, negative = inhibition, % at 11.5 µM | Thyrotropin receptor (Homo sapiens), P16473 | TSHR-expressing cells, TSH-stimulated cAMP HTRF, 2 h; active compounds read low | 0.2% of 330,000 active;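 active = activity change below a set negative limit, meaning inhibition stronger than a set level, cut at about -70% in these data; inconclusive = activity change between two set negative limits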; note: % is set by controls: 0 for no effect and ±100 for the full control effect
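TSHR-expressing cells were treated with compounds, then stimulated with TSH at EC80 (4nM final) for 2 hours at 37 deg C. Cellular cAMP was measured by HTRF competition between lysate cAMP and cAMP-d2 for a cryptate-labelled anti-cAMP antibody.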
ASM inhibitor: Inhibitors of Secretory Acid Sphingomyelinase (S-ASM): qHTS | Sphingomyelin phosphodiesterase (Homo sapiens), P17405 | placental ASM, HMU-PC fluorogenic substrate, 60 min | Potency, µM (titrated, usually from 57.5 µM), for inactives: at the top dose activity change, negative = inhibition, usual class: inhibitors | 0.006% of 340,000 active; note: potency is the fitted concentration of half-maximal effect
Target sequence (P17405 47-631 limits assumed): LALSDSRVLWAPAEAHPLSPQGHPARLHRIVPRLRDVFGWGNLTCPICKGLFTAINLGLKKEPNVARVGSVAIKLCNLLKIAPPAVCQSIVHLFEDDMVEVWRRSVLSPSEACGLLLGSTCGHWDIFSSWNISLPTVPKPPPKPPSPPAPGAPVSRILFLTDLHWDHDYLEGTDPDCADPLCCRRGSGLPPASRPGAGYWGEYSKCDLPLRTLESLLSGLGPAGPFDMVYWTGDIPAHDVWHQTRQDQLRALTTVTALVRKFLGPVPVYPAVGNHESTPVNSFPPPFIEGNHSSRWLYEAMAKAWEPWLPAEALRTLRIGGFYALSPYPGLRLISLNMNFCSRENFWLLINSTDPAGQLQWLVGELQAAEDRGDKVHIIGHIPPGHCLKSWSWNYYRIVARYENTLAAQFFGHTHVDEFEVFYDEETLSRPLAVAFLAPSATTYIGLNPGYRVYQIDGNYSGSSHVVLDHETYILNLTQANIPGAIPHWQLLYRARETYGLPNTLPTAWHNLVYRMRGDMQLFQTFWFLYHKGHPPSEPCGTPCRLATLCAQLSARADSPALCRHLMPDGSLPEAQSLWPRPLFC
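qHTS format. ASM enzyme prepared from human placenta hydrolyses the fluorogenic substrate HMU-PC0 (9 uM final) over 60 min at 37 °C after a 10 min compound preincubation.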
The depositor's hits bear a star; ? = inconclusive; nt = no result given. Compounds with a hit are over-represented: about 1.2% of the library has one in this group of screens. Unless noted, calls come from the whole dose curve; as a rule, active = well fitted curve in the direction sought with a large enough effect; inconclusive = small, poorly fitted or top-dose-only effect, or another doubt; inactive = no such curve, though single readings can be large; an effect the other way counts as inactive or inconclusive.

SMILES | BRCA1 expr act | TSG101-PTAP inh | Apoferritin bind | TSHR antagonist | ASM inhibitor
O=C(Nc1ccccc1F)Nc1ccccc1F | 5.01µM* | -8.7% | -9.5% | -14.4 | 3.2%
Nn1cnnc1SCC(=O)Nc1ccc(C2CCCCC2)cc1 | 85.5% | -6.0% | 7.08µM* | -2.1 | -2.6%
COc1ccc(-c2csc(C(O)c3ccccc3)n2)cn1 (stereo not given) | 11.2µM* | nt | nt | nt | nt
O=C(C[N+]1(CCO)CCOCC1)c1cccs1 | 7.1% | nt | nt | nt | nt
CCOC(=O)Nc1nc2ccccc2s1 | 5.62µM* | -2.6% | -10.4% | -9.1 | 0.3%
COc1ccc(NC(=O)Cc2c[nH]c3ccccc23)cc1S(=O)(=O)N1CCCCC1 | -4.5% | -0.8% | 5.6% | -74.8* | -5.8%
CCN1C(=O)/C(=C\C=C2/C=CC=CN2CC)SC1=S | ? | 72.9% | -17.5% | -3.3 | -10.0%
O=C(Nc1nccs1)c1ccc(-c2ccccc2Cl)o1 | 94.6% | -9.0% | -20.7% | -10.7 | -10.0%
O=c1cc(-c2ccco2)oc2ccc(Cl)cc12 | 68.2% | -3.8% | 1.2% | 8.0 | 2.4%
Cc1ccc(SCc2cn3ccccc3n2)cc1 | ? | -3.7% | -2.6% | -3.9 | 3.6%
CC[C@H](C)[C@H](NC(=O)[C@H](Cc1ccc(O)cc1)NC(=O)[C@@H]1CCCN1C(=O)[C@@H](N)CCCN=C(N)N)C(=O)N[C@@H](CC(C)C)C(=O)O | nt | nt | -1.8% | nt | nt
O=C(CCCCCN1CCN(c2ccccc2-c2ccccc2)CC1)NC1CCCc2ccccc21 (stereo not given) | nt | nt | nt | -16.4 | nt
COc1ccc(N=c2nc(-c3ccc(C)cc3)n(-c3ccccc3)s2)cc1 | -41.5% | nt | nt | nt | nt
Fc1ccc(N/N=C/c2ccncc2)c(F)c1 | 14.1µM* | -2.5% | 6.3% | 5.4 | -1.7%
CC[C@H](C)[C@H](NC(=O)[C@@H]1CCCN1C(=O)[C@H](Cc1cnc[nH]1)NC(=O)[C@@H](NC(=O)[C@H](Cc1ccc(O)cc1)NC(=O)[C@@H](NC(=O)[C@H](CCCN=C(N)N)NC(=O)CNC)C(C)C)[C@@H](C)CC)C(=O)O | nt | nt | 1.3% | nt | nt
O=C(CSc1nc2ccccc2[nH]1)c1ccccc1F | 2µM* | -6.1% | -5.5% | 0.0 | -0.3%
COc1cc(OC)c(NC(=O)Cn2cnc3sc(C)c(S(=O)(=O)N4CCOCC4)c3c2=O)cc1Cl | -16.6% | -6.1% | -13.0% | -97.2* | -6.7%
COc1ccc(CNC(=O)Nc2cccc(Cl)c2)cc1 | 7.08µM* | -0.2% | -4.9% | -4.9 | 6.1%
CCCCN(CCCC)c1ccc(Cn2ccc3ccccc32)cc1 | -76.0% | nt | nt | nt | nt
O=C(C[N+]1(CCO)CCOCC1)c1ccc2ccccc2c1 | 12.9% | nt | nt | nt | nt
COc1ccc2[nH]cc(CCO)c2c1 | nt | nt | -0.4% | nt | nt
Cc1cc(/C=N/NC(=O)c2ccccn2)c(C)n1-c1cccc([N+](=O)[O-])c1 | 10µM* | -5.4% | ? | 15.0 | -2.5%
COCCn1c(C)cc(/C=C2/NC(=O)N(c3cccc(Cl)c3)C2=O)c1C | 7.94µM* | 0.9% | -12.1% | -6.5 | 44.8%
COC(=O)C1=C(C)NC(=O)/C1=C\c1cc(C)n(-c2ccccc2)c1C | 7.08µM* | -1.8% | -17.2% | 15.8 | -12.4%
Brc1ccccc1OCCCn1cnc2ccccc21 | 11.2µM* | -1.4% | ? | -15.8 | 1.9%
SMILES | BRCA1 expr act | TSG101-PTAP inh | Apoferritin bind | TSHR antagonist | ASM inhibitor
CSCC[C@H](NC(=O)[C@H](Cc1c[nH]c2ccccc12)NC(=O)CCNC(=O)OC(C)(C)C)C(=O)N[C@@H](CC(=O)O)C(=O)N[C@@H](Cc1ccccc1)C(N)=O | nt | nt | 3.2% | nt | nt
CCc1cc(-c2oncc2-c2ccc(OC)cc2)c(O)cc1OC | nt | nt | -22.5% | nt | nt
CNC(=O)C1(C(F)(F)F)C/C(=C\Cc2ccccc2)CCCO1 (stereo not given) | nt | nt | -14.6% | nt | nt
Cn1sc(=O)n(Cc2ccccc2)c1=O | nt | nt | -14.5% | nt | nt
CCOC(=O)c1nn(-c2ccc3c(c2)OCO3)cc1O | 3.16µM* | 0.6% | -18.2% | -1.9 | 0.2%
O=c1c2ccccc2oc2ccc(Oc3ccccc3)cc12 | 3.55µM* | 1.2% | ? | -15.1 | 3.3%
S=C(N/N=C/c1ccc(Cl)cc1)N1CCOCC1 | -49.6% | 0.0% | -10.9% | 1.3 | -0.9%
